# Hit rate of the full screen: of about 390,000 compounds, about 4,000 (1%) were called active. Entries that show only a call come without a potency. Not shown: some 4% with an inconclusive outcome. This excerpt belongs to a sample that is enriched for actives. Values without a mark were called inactive. The call rests on the fitted dose curve; in most records, active means well fitted inhibition curve with a large enough effect; inconclusive means small, poorly fitted or top-dose-only effect; inactive means no such curve, though single readings can be large or run the other way.
# Target: Thioredoxin reductase 1, cytoplasmic (Rattus norvegicus) (UniProt O89049)
# Test: qHTS Assay for Inhibitors of Mammalian Selenoprotein Thioredoxin Reductase 1 (TrxR1): qHTS; further: nearly all actives have a fitted effect of over 65% in size
# Conditions: recombinant rTrxR1, NADPH fluorescence consumption, selenite substrate; series mostly up to 114 µM
# Procedure, shortened: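 Rat TrxR1 (90 nM in the dispensed reagent) was pre-reduced with 400 uM NADPH for 5 min at room temperature, then incubated with compound for 15 min. After 400 uM selenite was added, NADPH fluorescence (Ex 340/Em 450 nm) was followed for 8 min.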
# Potency means the concentration at half of the fitted maximal effect.
# Chain of Thioredoxin reductase 1, cytoplasmic (Rattus norvegicus) (O89049 whole entry, looked up): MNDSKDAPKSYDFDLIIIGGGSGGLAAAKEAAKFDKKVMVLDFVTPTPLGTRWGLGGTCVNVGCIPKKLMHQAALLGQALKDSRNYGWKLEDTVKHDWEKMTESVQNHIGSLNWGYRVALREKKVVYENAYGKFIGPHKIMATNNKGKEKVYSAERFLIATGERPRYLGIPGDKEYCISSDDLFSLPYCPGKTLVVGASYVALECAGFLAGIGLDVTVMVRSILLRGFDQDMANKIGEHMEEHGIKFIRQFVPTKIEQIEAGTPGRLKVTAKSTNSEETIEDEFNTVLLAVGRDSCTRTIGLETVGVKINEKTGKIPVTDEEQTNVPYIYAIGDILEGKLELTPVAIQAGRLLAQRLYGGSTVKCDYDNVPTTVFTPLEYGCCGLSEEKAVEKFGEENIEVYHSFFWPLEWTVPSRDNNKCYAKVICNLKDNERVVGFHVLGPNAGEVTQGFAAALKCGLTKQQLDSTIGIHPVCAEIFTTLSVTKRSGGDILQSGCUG
SMILES,Potency,"activity change, negative = inhibition"
CCOC(=O)c1c(NC(=O)c2ccc(S(=O)(=O)N3CCCC(C)C3)cc2)sc2c1CCN(C(C)C)C2 (stereo unspecified),inactive,
COCOc1cc(O)c(C(=O)/C=C/c2ccc(OCOC)c(OCOC)c2)c(OCOC)c1,inactive,
Oc1ccc(Cn2cc[nH]c2=S)cc1,inactive,
COc1ccc(CCNC(=O)c2nn(C)c3c2CSc2ccccc2-3)cc1OC,inactive,
CC(C)CCN(C(=O)Nc1ccc(Cl)c(Cl)c1)C(C)c1cccs1 (stereo unspecified),inactive,
Fc1cccc(-n2ncc3c2ncn2nc(-c4ccccc4Cl)nc32)c1,inactive,
COc1ccc(C)cc1-n1c(-c2ccc(C)cc2)cc2c1CC(C)(C)CC2=O,inactive,
OCC(O)C(O)C(O)C(O)C=Nc1ccc(/C=C/c2ccnc3ccccc23)cc1 (stereo unspecified),inactive,
COC(=O)C1=C(C(=O)OC)[C@@H]2N(Cc3ccccc3)c3ccccc3[C@@]23C[C@@H](C(=O)OC)N(S(=O)(=O)c2ccc(C(F)(F)F)cc2)C3=N1,inactive,
COC(=O)c1ccccc1NC(=O)Cc1ccccc1OC,inactive,
CCOc1ccc(C(CC(=O)O)NC(=O)COc2ccccc2)cc1 (stereo unspecified),inactive,
CCCCNC(=O)Cn1c(SCc2cccc(Cl)c2)nc2ccncc21,inactive,
CCOc1ccccc1NC(=O)C1CCCN(S(=O)(=O)c2cn(C)cn2)C1 (stereo unspecified),inactive,
COc1ccc(-c2cn3c(n2)sc2cc(C(=O)Nc4ccccc4F)ccc23)cc1,inactive,
CSc1ccccc1N1CCN(CCCCCC(=O)NC2CCCc3ccccc32)CC1 (stereo unspecified),inactive,
CN(C)C1=C2C=CC=CC2/C(=C2/C=Cc3ccccc32)C=C1 (stereo unspecified),inactive,
O=C(NCc1ccccc1Cl)C1=Cc2cc(Br)ccc2OC1,inactive,
CC(/C=C/c1ccccc1)=N\NC(=O)C1CC1(C)c1ccccc1 (stereo unspecified),inactive,
C[n+]1ccccc1C1CCCC/C1=N\Nc1ccc([N+](=O)[O-])cc1[N+](=O)[O-] (stereo unspecified),inactive,
Oc1ccc(Br)cc1C1C=C(c2ccc3c(c2)OCO3)NC(c2ccc(Cl)cc2)N1 (stereo unspecified),inactive,
COc1cccc(N2CCN(C3CC(=O)N(c4ccc(Cl)cc4)C3=O)CC2)c1 (stereo unspecified),inactive,
COc1cccc(C(=O)NC2=NC(c3ccc(N(C)C)cc3)CC(=O)N2)c1 (stereo unspecified),inactive,
CCn1c(SC)nc(O)c(C(c2ccc(OC)c(O)c2)c2c(O)nc(SC)n(CC)c2=O)c1=O,50.1 µM (active),
Cc1cccc(CNC(=O)c2cnc3sc(N4CCCCC4)nn3c2=O)c1,inactive,

SMILES,Potency,"activity change, negative = inhibition"
O=C(O)C1CC=CC2CCN(C3CCCCC3)C(=O)C21 (stereo unspecified),inactive,
Cc1ccc(NC(=O)CSc2nc3ccccc3c3nc(CCn4cncc4C)nn23)cc1F,inactive,
Cc1nnc(N2CCCC(C(=O)NCCN(C)C)C2)c2nn(-c3ccccc3)c(C)c12 (stereo unspecified),inactive,
COc1ccc2[nH]c3c(c2c1)CCN(C(=O)CCC1CCCC1)C3c1ccc(F)cc1 (stereo unspecified),inactive,
Cc1nnc(SCc2cc(=O)[nH]c(N3CCN(Cc4ccccc4)CC3)n2)s1,inactive,
COc1cc(OC)cc(C(=O)Nc2ccc(-c3nc4ccccc4o3)c(O)c2)c1,28.2 µM (active),
COc1ccc(/C=C/c2ccccn2)cc1OC,inactive,
CC(CCCc1ccccc1)NC(=O)c1nn(-c2ccc(Cl)cc2)nc1CO (stereo unspecified),inactive,
COc1cc(Cl)c(C)cc1NC(=O)CSc1nnc(-c2ccco2)n1CC(C)C,12.6 µM (active),
COc1ccccc1C(=O)N/C(=C/c1ccco1)C(=O)Nc1ccc(C(=O)O)cc1,inactive,
CC1(C)N=C(SCc2ccccc2Cl)c2ccccc2N1,inactive,
Cc1cccc(C(=O)N2CCc3cc(CNC(=O)Cc4ccc(F)cc4)ccc32)c1,inactive,
CCOC(=O)c1cnc2[nH]c3ccccc3n2c1=O,44.7 µM (active),
Nc1ncnc2c1c(I)cn2[C@@H]1C[C@H](N)[C@@H](O)[C@H]1O,inactive,
C[C@@H](NC(=O)OC(C)(C)C)c1nnc(S(=O)(=O)Cc2ccccc2)o1,0.316 µM (active),
Cc1csc(NC(=S)Nc2cccc(Cl)c2)n1,14.1 µM (active),
C=CCSc1nnc(N2C(=O)C(O)=C(C(=O)c3ccco3)C2c2ccc(F)cc2)s1 (stereo unspecified),28.2 µM (active),
CCOc1cc(CNC(=O)c2sc3ncnc(N(C)C4CCCCC4)c3c2C)ccc1OC,inactive,
COC(=O)c1ccc(NC(=O)CCc2c(C)nn(-c3ccc(N4CCCC4)nn3)c2C)cc1,inactive,
COc1ccc(N2C(=O)CC(N3CCC(C(N)=O)CC3)C2=O)cc1 (stereo unspecified),50.1 µM (active),
COc1cccc(N(CC(=O)NCCSc2ccccn2)S(C)(=O)=O)c1,inactive,
O=C(CCS(=O)(=O)c1cc(Br)cc2c1N(C(=O)C1CC1)CC2)Nc1ccc(C(F)(F)F)cc1,inactive,
O=C(Nc1ccccc1)c1ccccc1OCc1ccccc1,inactive,
COC(=O)c1nc(NC(=O)c2ccccc2)n[nH]1,56.2 µM (active),

SMILES,Potency,"activity change, negative = inhibition"
COc1ccc(NC(=O)C(c2ccccc2)N2Cc3ccccc3C2=O)cc1 (stereo unspecified),inactive,
O=C(Nc1nc(-c2ccco2)c(-c2ccco2)s1)c1ccco1,28.2 µM (active),
Cc1ccc(Nc2c(-c3ccc(Cl)cc3)nc3sccn23)c(C)c1,inactive,
COc1cc(OC)c2c(C)cc(=O)oc2c1C(CCN1CCCCC1)c1ccc(N(C)C)cc1 (stereo unspecified),inactive,
COc1ccc(CCC(=O)NCCc2csc(-c3ccc(Cl)cc3)n2)cc1,inactive,
COC(=O)C(CC(=O)Nc1cc(C)ccc1C)Nc1ccccc1OC (stereo unspecified),inactive,
CC(C)[C@@H]1NC(=O)c2cc([N+](=O)[O-])cc(I)c2NCCC[C@@H](C(=O)NC(CC(=O)O)C(N)=O)NC(=O)[C@H](CO)NC1=O (stereo partly specified),inactive,
Cc1ccc(COC(=O)CN2C(=O)NC3(CCCC3)C2=O)cc1,inactive,
Cc1ccc(-c2nc(S(=O)(=O)c3ccc(C)cc3)c(N3CCCCCC3)o2)cc1,inactive,
C[C@H](CO)N1C[C@H](C)[C@H](CN(C)C(=O)Nc2ccc(C(F)(F)F)cc2)Oc2c(NC(=O)c3ccncc3)cccc2C1=O,56.2 µM (active),
COc1ccc(Cl)cc1N(C)C(=O)c1cc2c(=O)oc3ccc(C)cc3c2s1,inactive,
Cc1ccc(-c2nc(Cn3c(=O)cc(-c4ccccc4)c4c(C)nn(C)c43)c(C)o2)cc1,inactive,
CCOC(=O)c1ccc(N2C(=O)CC(N3CCC(C(=O)OCC)CC3)C2=O)cc1 (stereo unspecified),inactive,
COc1cc(OC)c(OC)cc1/C=C/c1nc2ccccc2c(=O)n1-c1ccc(Br)c(C)c1,inactive,
O=S(=O)(c1ccccc1)c1nc(Cc2ccccc2)oc1N1CCOCC1,1.58 µM (active),
Cc1ccccc1OCC(=O)Nc1c(C(=O)Nc2ccccc2F)oc2ccccc12,inactive,
O=C1O/C(=C\c2ccc(O)cc2)C(O)=C1c1ccc(O)cc1,inactive,
O=C(/C=C/c1ccco1)NC(=S)N1CCCCC1,28.2 µM (active),
COc1ccc(CN(Cc2ccccc2)C(=O)c2ccc(O)cc2)cc1COc1ccc(NC(C)=O)cc1,inactive,
O=C1COc2ccc(-c3csc(-c4ccc(Cl)cc4)n3)cc2N1,inactive,
COc1cccc(Cn2c(SCc3ccc(C(=O)N4CCCCC4)cc3)nc3ccncc32)c1,inactive,
Cc1ccc(NS(=O)(=O)c2ccc3c(c2)CC(=O)N3)cc1Cl,inactive,
CCOc1ccccc1NC(=O)CCS(=O)(=O)c1cccc2nsnc12,inactive,
CCc1ccccc1NC(=O)CSc1nc(C)c(C(=O)Nc2ccccc2)c(-c2ccc(Cl)cc2)c1C#N,inactive,

SMILES,Potency,"activity change, negative = inhibition"
Cc1cccc(N2CCN(C(c3ccc(N(C)C)cc3)c3nnnn3C(C)(C)C)CC2)c1C (stereo unspecified),11.2 µM (active),
Cc1ccc(-c2nnc(SCC(=O)NCc3ccccc3)nc2-c2ccc(C)cc2)cc1,inactive,
COc1ccc(-c2nc3scc(CCNS(=O)(=O)c4cc(F)ccc4OC)n3n2)cc1OC,inactive,
COc1cccc(N2CC(NC(=O)/C=C\c3ccccc3)CC2=O)c1 (stereo unspecified),inactive,
Cc1cccc(S(=O)(=O)c2cn(Cc3ccccc3)c3cc(N4CCOCC4)c(F)cc3c2=O)c1,inactive,
NC(=O)Nc1ccc(/C=C/c2ccnc3ccccc23)cc1,inactive,
CSc1ncc(Cl)c(C(=O)Nc2ccc(S(=O)(=O)N3CCCC(C)C3)cc2)n1 (stereo unspecified),inactive,
Cc1ccc(C2c3[nH]c4ccccc4c3CCN2C(=O)c2cccc(C)c2)cc1 (stereo unspecified),inactive,
CN(C)/C=C1/Nc2ccccc2C1=O,35.5 µM (active),
Cc1nc2ccc(S(=O)(=O)N(CC(=O)Nc3ccc(F)cc3)Cc3ccccc3)cc2s1,,7.96% [at 57.1 µM]
CCOc1ccc(C2C(=O)N(C3CCCCC3)CC(=O)N2CCC2=CCCCC2)cc1OC (stereo unspecified),inactive,
O=C(CSc1nnc(-c2ccco2)n1CC1CCCO1)c1ccccc1 (stereo unspecified),44.7 µM (active),
CC(=O)Nc1ccc(S(=O)(=O)N2N=NC3C2C2CC4C3(CN(C(=O)OC(C)(C)C)S4(=O)=O)O2)cc1 (stereo unspecified),inactive,
COc1ccccc1C(=O)OCC(=O)NCCNC(=O)COC(=O)c1ccccc1OC,inactive,
COc1cc(NC(=O)CN2CCN(S(=O)(=O)c3ccc(Br)cc3)CC2)cc(OC)c1,inactive,
COc1ccc(CCn2cc3c(c2-c2ccc(Br)cc2)c(=O)n(C)c(=O)n3C)cc1OC,inactive,
Cc1cccc(CS(=O)(=O)c2ncc(Cl)c(C(=O)Nc3ccc(F)cc3)n2)c1,7.94 µM (active),
Cc1ccc2nc(N3CCN(c4cccc(Cl)c4)CC3)c3nnnn3c2c1,inactive,
O=[N+]([O-])c1cccc(/C([O-])=C(/C(=S)Nc2ccccc2F)[n+]2ccccc2)c1,inactive,
CCOC(=O)/C=C/C(=O)OCC(=O)NC(c1ccccc1)c1ccccc1,28.2 µM (active),
CCC(Sc1nc2n[nH]c(C)c2c(=N)n1-c1ccccc1Cl)C(=O)N(CC)CC (stereo unspecified),inactive,
C=Cc1ccc(Cn2c(C(=O)OC)cc3sc(C)cc32)cc1,inactive,
CC(=O)Nc1ccc(NC(=O)CSc2nnc3c4cc(Br)ccc4n(C)c3n2)cc1,inactive,
Cc1ccc(Cl)cc1N(C)C(=O)C1CCCN(c2ncnc3onc(-c4ccc(F)cc4)c23)C1 (stereo unspecified),inactive,

# Source: PubChem BioAssay AID588453 (National Center for Advancing Translational Sciences (NCATS), 2011)
